This is a sample that favours compounds with a hit; in the whole collection about 3.9% have one here.
AHR act: activators of human aryl hydrocarbon receptor. P35869. AHR-responsive luciferase reporter cells, luminescence. activation, % at 5 µM. 320,000 tested, 2.5% active. AID 2796; in the data active = activation above about 47%
PLC-gamma1 inh: blocks human PLC-gamma1 enzyme activity. P19174. inhibition, % at 12.2 µM. 370,000 tested, 0.84% active. purified PLC-gamma1, fluorogenic substrate, fluorescence; in the data active = inhibition above about 9.5%
Target sequence (P19174 whole entry, looked up): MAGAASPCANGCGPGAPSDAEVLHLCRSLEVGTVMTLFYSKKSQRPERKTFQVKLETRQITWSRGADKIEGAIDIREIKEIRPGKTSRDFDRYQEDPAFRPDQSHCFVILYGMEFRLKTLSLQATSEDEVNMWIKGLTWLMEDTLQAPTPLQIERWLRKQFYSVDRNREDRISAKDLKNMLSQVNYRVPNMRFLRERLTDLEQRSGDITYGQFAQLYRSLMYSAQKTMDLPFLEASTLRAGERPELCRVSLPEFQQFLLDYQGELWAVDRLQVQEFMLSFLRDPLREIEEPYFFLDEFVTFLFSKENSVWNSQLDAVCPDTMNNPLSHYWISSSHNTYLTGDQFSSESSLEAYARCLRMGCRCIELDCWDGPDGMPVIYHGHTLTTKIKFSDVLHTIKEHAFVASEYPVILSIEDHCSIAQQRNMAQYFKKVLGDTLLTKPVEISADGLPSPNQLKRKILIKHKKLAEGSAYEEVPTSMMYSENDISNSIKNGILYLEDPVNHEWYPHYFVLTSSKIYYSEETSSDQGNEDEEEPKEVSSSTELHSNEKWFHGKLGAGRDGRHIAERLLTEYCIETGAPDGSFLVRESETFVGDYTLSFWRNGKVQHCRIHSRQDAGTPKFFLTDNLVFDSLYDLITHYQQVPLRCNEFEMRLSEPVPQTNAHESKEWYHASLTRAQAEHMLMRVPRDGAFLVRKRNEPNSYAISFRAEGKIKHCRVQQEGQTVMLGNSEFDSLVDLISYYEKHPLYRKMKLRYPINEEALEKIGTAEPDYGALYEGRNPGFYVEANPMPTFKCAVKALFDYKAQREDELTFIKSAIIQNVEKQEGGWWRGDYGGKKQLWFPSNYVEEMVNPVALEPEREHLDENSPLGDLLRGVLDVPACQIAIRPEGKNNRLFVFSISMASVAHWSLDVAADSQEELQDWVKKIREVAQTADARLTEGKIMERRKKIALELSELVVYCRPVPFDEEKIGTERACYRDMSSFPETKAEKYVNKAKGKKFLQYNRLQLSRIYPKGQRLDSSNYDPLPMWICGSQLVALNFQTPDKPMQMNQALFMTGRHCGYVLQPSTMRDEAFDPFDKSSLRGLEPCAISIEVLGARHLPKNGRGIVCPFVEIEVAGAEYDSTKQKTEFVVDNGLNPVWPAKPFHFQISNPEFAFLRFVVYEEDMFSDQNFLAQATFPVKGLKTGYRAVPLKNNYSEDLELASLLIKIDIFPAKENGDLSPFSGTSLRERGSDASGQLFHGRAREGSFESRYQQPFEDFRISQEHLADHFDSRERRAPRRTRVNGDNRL
HIF activator: HIF pathway transcriptional activation. U2OS HRE-luciferase reporter, luminescence; normalized: DMSO 0%, desferrioxamine 100%. activation, % at 7.5 µM (by protocol). 300,000 tested, 0.32% active. AID 1910;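 active = mean activation of at least 10% of the iron chelator positive control signal, with at least half of replicates also reaching 10%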
PLC-beta3 inh: blocks human PLC-beta3 enzyme activity; Q01970; Purified PLC-beta3, fluorogenic substrate, fluorescence; inhibition, % at 12.2 µM; 370,000 tested, 0.18% active; AID 720704; in the data active = inhibition above about 11%
sPLA2-III inh: Blocks human group III sPLA2 activity. 370,000 tested, 0.56% active. QFRET BODIPY PC-A2 liposome hydrolysis, fluorescence. AID 743126. Q9NZ20. inhibition, % at 12.2 µM;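 active = inhibition above mean plus 3 SD of compounds lying within the high and low control bounds, cut at about 19% in these data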
Yeast superoxide: lowers age-related superoxide in aged yeast cells | AID 2690 | S. cerevisiae aged cells, superoxide DHE fluorescence; stronger effect = lower value | superoxide response (% of plate mean), % at 10 µM | 330,000 tested, 0.18% active;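 active = superoxide response under a set limit, about three screen SD below normal, cut at about 65% in these data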;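 also: yeast aged for seven days with compound at 30 °C before DHE staining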
hGIII sPLA2 conf: human GIII-sPLA2 inhibition, confirmation | shares compounds with sPLA2-III inh | recombinant hGIII-sPLA2, BODIPY PC-A2 QFRET fluorescence | inhibition, % at 12.2 µM | 2,000 tested, 34% active;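 active = mean inhibition across triplicates above the hit cutoff set in the earlier primary screen, cut at about 19% in these data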
BODIPY interf: optically interferes with 535nm fluorescence in sPLA2 counter-screen; BODIPY FL product fluorescence interference, QFRET; shares compounds with sPLA2-III inh; inhibition, % at 12.2 µM; 2,000 tested, 8.5% active;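 active = average inhibition above the solvent-only control mean plus 3 SD, cut at about 6% in these data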
BODIPY interf DR: counter-screen for HGIII-sPLA2 inhibitors: 535nm fluorescence interference, dose response; shares compounds with sPLA2-III inh; BODIPY FL product fluorescence interference, cell-free; IC50, µM; 240 tested, under 10 active; AID 743455;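 active = IC50 at or below 10 µM; inactive = IC50 above 10 µM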
Numbers stand for hits; 0 = inactive; - = not tested or not shown.

SMILES | AHR act | PLC-gamma1 inh | HIF activator | PLC-beta3 inh | sPLA2-III inh | Yeast superoxide | hGIII sPLA2 conf | BODIPY interf | others
CC(C)c1cc(C(=O)NCc2ccc(F)cc2)c(N)s1 | - | 0 | - | 0 | 21.2 | - | 23.7 | 0
NCCNc1ccc(C(=O)N2c3ccccc3Sc3ccccc32)cc1[N+](=O)[O-] | 0 | 0 | 0 | 0 | 20 | 0 | 24 | 0
CCN(CC)c1ccc(/C=N/O)cc1 | 0 | 0 | 0 | 0 | 0 | 0 | - | -
Cc1ccc(NC(=O)C2CCN(c3ncccn3)CC2)cc1C | - | 0 | - | 0 | 0 | - | - | -
CSc1ccc(/C=C/c2ccc3cccc(O)c3n2)cc1 | 0 | 0 | 0 | 0 | 0 | 0 | - | -
COc1cc(Cl)c(C)cc1NC(=O)c1ccccc1NC(=O)CN1CCN(c2ccccn2)CC1 | - | 0 | - | 0 | 0 | - | - | -
CN(/N=C/c1ccc2c(c1)OCO2)c1ccccc1 | 0 | 0 | 0 | 0 | 23 | 0 | 41 | 6.6
O=C(Nc1ccccc1)c1cn(CCBr)cn1 | 0 | 0 | 0 | 0 | 20 | 0 | 0 | 0
Cc1cc(C(=O)CN2CCC(C)CC2)c(C)n1-c1ccccc1F | 0 | 0 | 0 | 0 | 19 | 0 | 0 | 0
Cc1c(CN(C)C)c2c(n1Cc1ccccc1)C(=O)c1ccc(Br)cc1-2 | 0 | 0 | 0 | 0 | 0 | 0 | - | -
Nc1[nH]n(-c2ccccc2)c(=O)c1N=Nc1ccc2c(c1)OCO2 | 121 | 0 | 0 | 0 | 21 | 0 | 27 | 0
CC(C)Cn1c(/C=N/Nc2nc3ccccc3[nH]2)nc2ccccc21 | - | 0 | 23 | 0 | 29 | - | 39 | 0
C(=N\N(c1ccccc1)c1ccccc1)/c1ccc2c(c1)OCO2 | 0 | 0 | 0 | 0 | 0 | 0 | - | -
CCC(Oc1ccc(C)cc1)C(=O)Nc1ccccc1C(=O)N1CCOCC1 (stereo not given) | 0 | 0 | 0 | 0 | 0 | 0 | - | -
CCOC(=S)SCC(=O)Nc1nc(C)c(C)s1 | 0 | 0 | 0 | 0 | 19 | 0 | 0 | 0
S=C(NCc1cccc(Cl)c1)OC1CCC12CCC(c1ccccc1)CC2 (stereo not given) | - | 0 | - | 0 | 0 | - | - | -
COC(=O)Cn1c2ccccc2c(=O)n1C(C)C | - | 0 | - | 0 | 20 | - | 0 | 0
O=C(O)c1[nH]c2ccccc2c1C(c1cc(Br)ccc1O)c1c(C(=O)O)[nH]c2ccccc12 | 0 | 0 | 0 | 0 | 0 | 0 | - | -
C=CCn1c(=NC(=O)C2CCCCC2)sc2cc(NC(C)=O)ccc21 | 0 | 0 | 0 | 0 | 0 | 0 | - | -
CN(C)c1ccc(C(=O)OCC(=O)NC2CCCCCC2)cc1 | 0 | 0 | 0 | 0 | 0 | 0 | - | -
O=S(=O)(c1ccc(F)cc1)N1CCN(c2ccccn2)CC1 | 0 | 0 | 0 | 0 | 0 | 0 | - | -
CC1CCN(CC(=O)Nc2cc(C(F)(F)F)ccc2Cl)CC1 | 0 | 0 | 0 | 0 | 21 | 0 | 0 | 0
Cc1nn(CC(=O)NNC(=S)Nc2ccccc2)c(C)c1[N+](=O)[O-] | 0 | 0 | 0 | 0 | 20 | 0 | 22 | 0
CCCCC(=O)Nc1ccc(C(=O)NNC(=S)NC(=O)c2ccco2)cc1 | 0 | 0 | 0 | 0 | 19.7 | 0 | 23.6 | 0
C[C@@H]1CCN(C2CC2)S(=O)(=O)c2c(cccc2N2CC[C@H](N(C)C)C2)O1 | - | 0 | - | 0 | 0 | - | - | -
O=C(c1ccco1)N1CCN(c2c(-c3ccccc3)c3cc(Cl)ccc3[nH]c2=O)CC1 | 0 | 0 | 0 | 0 | 0 | 0 | - | -
O=C(NNc1nc(-c2ccc(Cl)cc2)cs1)c1ccco1 | 0 | 0 | 0 | 0 | 45.4 | 0 | 38.0 | 10.5
CCOc1ccc(NC(=S)c2ccncc2)cc1 | 0 | 0 | 0 | 0 | 22 | 0 | 0 | 0
CCn1c(=O)c([N+](=O)[O-])c(NCCc2ccccc2)c2ccccc21 | 0 | - | 0 | - | - | 0 | - | -
